# Measured values published in PubChem BioAssay (NCATS).
# Inconclusive results are not listed. Where a call stands in place of a potency, no number is given. Values without a mark were called inactive. Calls of active or inactive are those of the source. Calls follow the shape of the dose curve; as a rule, active = well fitted curve in the direction sought with a large enough effect; inconclusive = small, poorly fitted or top-dose-only effect, or another doubt; inactive = no such curve, though single readings can be large; an effect the other way counts as inactive or inconclusive.
# What was measured:
# [1] = qHTS for Inhibitors of the Aldehyde Dehydrogenase Family (ALDH1A2, ALDH1A3, ALDH2, ALDH3A1) (AID 2061307); also: nearly all actives have a fitted effect of over 50% in size; as to potency: test system not described further here; potency is read from the fitted curve at half-maximal effect
# [2] = target: Aldehyde dehydrogenase, mitochondrial (Homo sapiens) (UniProt P05091); test: qHTS for Inhibitors of the Aldehyde Dehydrogenase Family (ALDH2) Primary screen (AID 2061308); also: nearly all actives have a fitted effect of over 55% in size; also: potency is read from the fitted curve at half-maximal effect
# [3] = target: Retinaldehyde dehydrogenase 3 (Homo sapiens) (UniProt P47895); test: qHTS for Inhibitors of the Aldehyde Dehydrogenase Family (ALDH1A3) Confirmatory screens (AID 2061311); also: nearly all actives have a fitted effect of over 60% in size; also: potency is read from the fitted curve at half-maximal effect
# [4] = target: Retinal dehydrogenase 2 (Homo sapiens) (UniProt O94788); test: qHTS for Inhibitors of the Aldehyde Dehydrogenase Family (ALDH1A2) Confirmation screens (AID 2061314); also: nearly all actives have a fitted effect of over 65% in size; also: potency is read from the fitted curve at half-maximal effect
# [5] = target: Aldehyde dehydrogenase 1A1 (Homo sapiens) (UniProt P00352); test: qHTS for Inhibitors of the Aldehyde Dehydrogenase Family (ALDH1A1) Confirmatory screens (AID 2061316); also: nearly all actives have a fitted effect of over 65% in size; also: potency is read from the fitted curve at half-maximal effect
# [6] = target: Retinaldehyde dehydrogenase 3 (Homo sapiens) (UniProt P47895); test: qHTS for Inhibitors of the Aldehyde Dehydrogenase Family (ALDH1A3) Primary screen (AID 2061315)
# [7] = BET inhibitor-based combinations targeting novel dependencies in MECOM-rearranged (r) AML: SET-2 cell line (AID 2202231); settings: SET-2 AML cells viability, CellTiter-Glo luminescence, 48 h; viability: stronger effect = lower value, concentration not given here; also: potency is read from the fitted curve at half-maximal effect; nearly all actives have a fitted effect of over 35% in size
# How it was run: (§1)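 A 48 hr incubation preceded viability reading by CellTiter-Glo, with 15 min room-temperature development. Dose series had 11 points; normalization used DMSO and empty wells; AUC was computed and mean-centered per line as Z-AUC.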
# [8] = BET inhibitor-based combinations targeting novel dependencies in MECOM-rearranged (r) AML: OCI-AML3 cell line (AID 2202232); settings: Potency: OCI-AML3 viability; also: potency is read from the fitted curve at half-maximal effect; nearly all actives have a fitted effect of over 35% in size
# How it was run: as §1
# [9] = BET inhibitor-based combinations targeting novel dependencies in MECOM-rearranged (r) AML: MV-4-11 cell line (AID 2202233); also: potency is read from the fitted curve at half-maximal effect; nearly all actives have a fitted effect of over 45% in size
# How it was run: (§2)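 Each compound is tested in an 11-point concentration series against 500 seeded cells/well for 48 hr. The luminescent viability signal is normalized to DMSO and blank wells, then reduced to AUC and a cell-line-centred Z-AUC.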
# [10] = BET inhibitor-based combinations targeting novel dependencies in MECOM-rearranged (r) AML: HNT-34 cell line (AID 2202234); also: potency is read from the fitted curve at half-maximal effect; nearly all actives have a fitted effect of over 35% in size
# How it was run: as §2
# [11] = BET inhibitor-based combinations targeting novel dependencies in MECOM-rearranged (r) AML: UCSD-AML1 cell line (AID 2202235); also: potency is read from the fitted curve at half-maximal effect; nearly all actives have a fitted effect of over 40% in size
# How it was run: as §2
# [12] = BET inhibitor-based combinations targeting novel dependencies in MECOM-rearranged (r) AML: AML-191 cell line (AID 2202236; also: potency is read from the fitted curve at half-maximal effect; nearly all actives have a fitted effect of over 35% in size)
# How it was run: as §1
# [13] = BET inhibitor-based combinations targeting novel dependencies in MECOM-rearranged (r) AML: AML-194 cell line (AID 2202237; also: potency is read from the fitted curve at half-maximal effect; nearly all actives have a fitted effect of over 40% in size)
# How it was run: as §1
smiles,measurement,setting,value
Cc1cc(C)nc(NC(=S)N2CCN(c3cc4ccccc4cn3)CC2)c1,Potency,[1],inactive
same,Potency,[2],inactive
same,Potency,[3],6.34 µM (active)
same,Potency,[4],15.9 µM (active)
same,Potency,[5],5.04 µM (active)
CC(=O)Nc1ccc(OCc2cccc(C3Nc4ccccc4C(=O)N3Cc3ccco3)c2)cc1 (centres undefined),Potency,[1],10.1 µM (active)
same,Potency,[2],inactive
same,Potency,[3],12.7 µM (active)
same,Potency,[4],14.2 µM (active)
same,Potency,[6],inactive
same,Potency,[5],5.65 µM (active)
Cc1ccc(-c2cc(C(=O)Nc3ccc(-c4noc(=O)[nH]4)cc3)c3ccccc3n2)cc1C,Potency,[1],7.08 µM (active)
same,Potency,[2],inactive
same,Potency,[3],11.2 µM (active)
same,Potency,[4],inactive
same,Potency,[6],inactive
same,Potency,[5],inactive
COC(=O)c1ccc(O)c2ncc(N3CC[C@H](N)C3)cc12,Potency,[1],inactive
same,Potency,[2],inactive
same,Potency,[3],12.7 µM (active)
same,Potency,[4],inactive
same,Potency,[6],inactive
same,Potency,[5],11.3 µM (active)
O=C(c1ccco1)N1CCN(c2nc(-c3ccc(Br)cc3)cs2)CC1,Potency,[1],3.98 µM (active)
same,Potency,[2],inactive
same,Potency,[3],15.8 µM (active)
same,Potency,[4],inactive
same,Potency,[6],inactive
COc1ccc(-n2c(C)c(C(C)=O)c3cc(O)ccc32)cc1,Potency,[1],inactive
same,Potency,[2],inactive
same,Potency,[3],inactive
same,Potency,[4],inactive
same,Potency,[6],inactive
same,Potency,[5],inactive
O=C(O)c1cccc(-n2cccc2/C=C2/C(=O)N(Cc3ccc(F)cc3)C(=O)N2Cc2ccc(F)cc2)c1,Potency,[1],14.2 µM (active)
same,Potency,[2],inactive
same,Potency,[3],inactive
same,Potency,[4],inactive
same,Potency,[6],inactive
same,Potency,[5],inactive
O=C(O)c1ccc(O)c2ncc(N3CC(N4CCOCC4)C3)cc12,Potency,[1],inactive
same,Potency,[2],inactive
same,Potency,[3],12.7 µM (active)
same,Potency,[4],15.9 µM (active)
same,Potency,[6],inactive
O=C1Nc2c(Cl)cccc2/C1=C\c1cc(Cl)c(O)c(Cl)c1,Potency,[1],1.79 µM (active)
same,Potency,[2],inactive
same,Potency,[3],inactive
same,Potency,[4],25.2 µM (active)
same,Potency,[6],inactive
same,Potency,[5],7.12 µM (active)
COc1ccc(C2=Nn3c(nnc3-c3ccccc3OC)SC2)cc1,Potency,[1],2.01 µM (active)
same,Potency,[2],inactive
same,Potency,[4],inactive
same,Potency,[6],inactive
c1csc(CNc2ccc(N3CCOCC3)cc2)c1,Potency,[1],inactive
same,Potency,[2],inactive
same,Potency,[4],22.5 µM (active)
COc1ccc(C2Oc3ccccc3C(=O)N2Cc2ccccc2)cc1COc1ccc(NC(C)=O)cc1 (centres undefined),Potency,[1],0.283 µM (active)
same,Potency,[2],inactive
same,Potency,[4],7.12 µM (active)
same,Potency,[6],inactive
CN(C)[C@H]1CCN(c2cccc(Nc3nn4c(=O)c5ccccc5nc4s3)c2)C1,Potency,[1],inactive
same,Potency,[2],inactive
same,Potency,[3],3.18 µM (active)
same,Potency,[6],inactive
same,Potency,[5],5.04 µM (active)
CN1C(=O)Cc2cc([S+](=O)([O-])N3CCN([S+](=O)([O-])c4c(F)cccc4F)CC3)ccc21,Potency,[1],inactive
same,Potency,[2],inactive
same,Potency,[3],inactive
same,Potency,[6],inactive
O=C1Nc2ccccc2/C1=C/c1cccc(C(=O)O)c1,Potency,[1],2.24 µM (active)
same,Potency,[2],inactive
same,Potency,[3],4 µM (active)
same,Potency,[5],inactive
Cc1ccc(OCCn2c3c(c4ccccc42)CN(C(=O)C2CCCCC2)CC3)cc1,Potency,[1],1.59 µM (active)
same,Potency,[2],inactive
same,Potency,[3],11.3 µM (active)
same,Potency,[6],inactive
same,Potency,[5],2.01 µM (active)
COc1ccc(-c2nc3ccccc3c(=O)n2Cc2ccco2)cc1COc1ccc(NC(C)=O)cc1,Potency,[1],20.1 µM (active)
same,Potency,[2],inactive
same,Potency,[4],12.7 µM (active)
same,Potency,[6],inactive
COc1ccc(C2Nc3ccccc3C(=O)N2Cc2ccc(-c3ccccc3)cc2)cc1COc1ccc(NC(C)=O)cc1 (centres undefined),Potency,[1],1.79 µM (active)
same,Potency,[2],inactive
same,Potency,[3],11.2 µM (active)
same,Potency,[6],inactive
CN(C)c1ccc(C(=O)NCC(=O)OC(C(=O)Nc2cc(C(F)(F)F)ccc2Cl)c2ccccc2)cc1 (centres undefined),Potency,[1],inactive
same,Potency,[2],inactive
same,Potency,[3],11.3 µM (active)
same,Potency,[6],inactive
c1nc(NCC2CC2)c2cc(-c3ccc4c(c3)OCO4)ccc2n1,Potency,[1],inactive
same,Potency,[2],inactive
same,Potency,[3],inactive
same,Potency,[6],inactive
CC(C)(Nc1nc(-c2ccccc2C(F)(F)F)nc2ccccc12)c1ccc(-c2cccc(C(F)(F)F)c2)cc1,Potency,[1],inactive
same,Potency,[2],inactive
same,Potency,[3],inactive
same,Potency,[6],inactive
O=C(OCC#CCSc1nnc(-c2cccc3ccccc23)o1)c1ccncc1,Potency,[1],inactive
same,Potency,[2],inactive
same,Potency,[3],2.01 µM (active)
same,Potency,[6],inactive
same,Potency,[5],inactive
C=C1[C@@H](OC(C)=O)CC[C@@]2(C)[C@@H](OC(C)=O)[C@H](OC(C)=O)C3=C(C)C[C@H](OC(=O)C(C)CC)[C@@H]([C@@H](OC(C)=O)[C@H]12)C3(C)C (some centres undefined),Potency,[1],inactive
same,Potency,[2],2.51 µM (active)
same,Potency,[3],inactive
same,Potency,[6],inactive
same,Potency,[5],inactive
O=c1[nH]c(CN2CCOCC2)nc2sc3c(c12)CCCC3,Potency,[1],inactive
same,Potency,[2],inactive
same,Potency,[3],inactive
same,Potency,[6],inactive
same,Potency,[5],inactive
NC(=O)C1CCN(c2nc(-c3cc4ccccc4o3)cs2)CC1,Potency,[1],2.83 µM (active)
same,Potency,[2],inactive
same,Potency,[3],inactive
same,Potency,[6],inactive
same,Potency,[5],6.34 µM (active)
NC(=O)C1CCN(c2nccc(-c3ccc4c(c3)OCCCO4)n2)CC1,Potency,[1],inactive
same,Potency,[2],inactive
same,Potency,[3],12.7 µM (active)
same,Potency,[6],inactive
same,Potency,[5],11.3 µM (active)
CNC(=O)C1CCN(c2nc(-c3ccc(Br)cc3)cs2)CC1,Potency,[1],12.6 µM (active)
same,Potency,[2],inactive
same,Potency,[3],inactive
same,Potency,[6],inactive
CN(C)CCCNc1ccc(NC(=O)c2cccs2)cn1,Potency,[1],inactive
same,Potency,[2],inactive
same,Potency,[4],5.65 µM (active)
same,Potency,[6],inactive
Cc1ccc(-c2cnn(CC(=O)NCCc3ccccc3)c(=O)c2)cc1,Potency,[1],12.7 µM (active)
same,Potency,[2],inactive
same,Potency,[3],14.1 µM (active)
same,Potency,[6],inactive
Cc1ccc(NC(=O)CN2C(=O)N/C(=C\c3cccn3-c3ccc(C(=O)O)cc3)C2=O)cc1,Potency,[1],inactive
same,Potency,[2],inactive
same,Potency,[3],inactive
same,Potency,[6],inactive
Cc1csc(CN(C)c2ncnc3ccc(-c4ccc5c(c4)OCO5)cc23)n1,Potency,[1],0.201 µM (active)
same,Potency,[2],inactive
same,Potency,[3],25.1 µM (active)
same,Potency,[6],inactive
same,Potency,[5],12.7 µM (active)
N#Cc1cnc(NS(=O)(=O)c2ccc(NC(=O)Cc3ccc(Cl)c(Cl)c3)cc2)s1,Potency,[1],25.2 µM (active)
same,Potency,[2],inactive
same,Potency,[3],inactive
same,Potency,[6],inactive
same,Potency,[5],inactive
Nc1ccc(Nc2cc(O)c3ncccc3c2)cc1,Potency,[1],inactive
same,Potency,[2],inactive
same,Potency,[3],0.712 µM (active)
same,Potency,[5],14.2 µM (active)
COc1ccc(C2Nc3ccccc3C(=O)N2Cc2ccncc2)cc1COc1ccc(NC(C)=O)cc1 (centres undefined),Potency,[1],3.57 µM (active)
same,Potency,[2],inactive
same,Potency,[4],5.04 µM (active)
same,Potency,[6],inactive
Cc1cc(-c2nnc3n2CCCCC3)c(C)n1-c1cccc2ccccc12,Potency,[1],inactive
same,Potency,[2],inactive
same,"activity change, negative = inhibition",[3],-18.8% [at 0.022 µM]
same,Potency,[5],12.7 µM (active)
N#Cc1c(-c2cccc(Cl)c2)no[n+]1[O-],Potency,[1],12.7 µM (active)
same,Potency,[2],8.91 µM (active)
same,Potency,[4],5.04 µM (active)
same,Potency,[6],inactive
C/C(=C\c1cccc(C(F)(F)F)c1)C1Nc2cccc3cccc(c23)N1,Potency,[1],inactive
same,Potency,[2],inactive
same,Potency,[3],11.3 µM (active)
same,Potency,[6],inactive
Cc1ccc(CN(C)c2ncnc3ccc(-c4ccc(C#N)n4C)cc23)o1,Potency,[1],3.16 µM (active)
same,Potency,[2],inactive
same,Potency,[3],22.4 µM (active)
same,Potency,[6],inactive
same,Potency,[5],12.7 µM (active)
CCOc1ccc(CCNC(=O)c2cc3c(s2)CCC3)cc1OCC,Potency,[1],inactive
same,Potency,[2],inactive
same,Potency,[4],14.2 µM (active)
same,Potency,[6],inactive
CNc1oc(-c2c[nH]c3ccccc23)nc1C#N,Potency,[1],11.3 µM (active)
same,Potency,[2],inactive
same,Potency,[4],inactive
same,Potency,[6],inactive
Cc1ccc(S(=O)(=O)Nc2cc(C(F)(F)F)ccc2C(=O)Nc2nc(-c3ccccc3)cs2)cc1,Potency,[1],0.355 µM (active)
same,Potency,[2],inactive
same,Potency,[3],inactive
same,Potency,[6],inactive
same,Potency,[7],14.8 µM (active)
same,Potency,[8],7.42 µM (active)
same,Potency,[9],8.33 µM (active)
same,Potency,[10],7.42 µM (active)
same,Potency,[11],8.33 µM (active)
same,Potency,[12],5.9 µM (active)
same,Potency,[13],9.34 µM (active)
Cc1ccc2nc3sc(C(=O)N4CCCCC4)cc3cc2c1,Potency,[1],11.3 µM (active)
same,Potency,[2],inactive
same,Potency,[3],12.7 µM (active)
same,Potency,[6],inactive
Cc1ccc(CN(C)c2ccc(N3CCN(C)CC3)cc2)cc1,Potency,[1],inactive
same,Potency,[2],10 µM (active)
same,Potency,[3],20.1 µM (active)
same,Potency,[5],2.01 µM (active)
N#Cc1cccnc1SC1=NS(=O)(=O)c2ccccc21,Potency,[1],0.891 µM (active)
same,Potency,[2],3.16 µM (active)
same,Potency,[3],1.27 µM (active)
same,Potency,[5],0.0712 µM (active)
O=C([C@@H]1CCCN(c2ccc3[nH]c(C4(n5cc(Cl)cn5)CC4)nc3n2)C1)N1CCCC1,Potency,[1],inactive
same,Potency,[2],inactive
same,Potency,[3],inactive
same,Potency,[6],inactive
same,Potency,[5],inactive
N#Cc1nc(Nc2ccccc2)nc(NC2CCCCC2)n1,Potency,[1],0.708 µM (active)
same,Potency,[2],inactive
same,Potency,[4],inactive
same,Potency,[6],inactive
CCCCN1C(=O)c2ccccc2NC1c1ccc(OC)c(COc2ccc(NC(C)=O)cc2)c1 (centres undefined),Potency,[1],7.12 µM (active)
same,Potency,[2],inactive
same,Potency,[3],12.6 µM (active)
same,Potency,[6],inactive
CC(=O)Nc1sc2c(c1-c1nc3ccccc3s1)CN(C(C)C)C2,Potency,[1],inactive
same,Potency,[2],inactive
same,Potency,[3],inactive
same,Potency,[6],inactive
